We go through one molecule from the supplement of paper PMC8728848.

What all share (assay): glycan array binding signal (z-score within array); higher = stronger binding
What all share (conditions): glycan notation: IUPAC condensed, linker removed

For one assay, the target named is GalNAc(b1-4)GlcNAc. Put shortly:
(§1)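 The binding signal is a Z-score computed within each array and averaged over linkers. Arrays of the same protein sequence at different concentrations or buffers were also averaged together. Data originate from 3228 arrays in the Consortium for Functional Glycomics database, kept only where the protein sequence was available.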

The target of a further assay is GalNAc3S(b1-4)GlcNAc. Put shortly:
as §1

The target in assay [1] is GlcNAc(a1-3)Gal(b1-4)GlcNAc. Put shortly: as §1
In assay [2] the target is GlcNAc(b1-3)Gal(b1-4)GlcNAc(b1-3)Gal(b1-4)GlcNAc(b1-3)Gal(b1-4)GlcNAc(b1-3)Gal(b1-4)GlcNAc(b1-2)Man(a1-3)[GlcNAc(b1-3)Gal(b1-4)GlcNAc(b1-3)Gal(b1-4)GlcNAc(b1-3)Gal(b1-4)GlcNAc(b1-3)Gal(b1-4)GlcNAc(b1-2)Man(a1-6)]Man(b1-4)GlcNAc(b1-4)[Fuc(a1-6)]GlcNAc. Put shortly:
as §1

The next assay addresses GlcNAc(b1-3)GalNAc. The method in brief:
as §1

The next assay has as its target Man(a1-2)Man(a1-3)Man. Put shortly:
as §1

The next assay has as its target Neu5Ac(a2-3)Gal. The method in brief:
as §1

The target of assay [3] is Neu5Ac(a2-3)Gal(b1-3)GalNAc. Put shortly:
as §1

Assay [4] addresses Neu5Ac(a2-3)Gal(b1-3)GlcNAc(b1-3)Gal(b1-4)GlcNAc. Put shortly: as §1
Assay [5] deals with Neu5Ac(a2-3)Gal(b1-3)[Neu5Ac(a2-6)]GlcNAc(b1-3)[Fuc(a1-3)[Gal(b1-4)]GlcNAc(b1-6)]Gal(b1-4)Glc. The method in brief:
as §1

For assay [6], the target named is Neu5Ac(a2-3)Gal(b1-4)GlcNAc(b1-3)Gal(b1-4)GlcNAc(b1-3)Gal(b1-4)GlcNAc(b1-2)Man(a1-3)[Neu5Ac(a2-3)Gal(b1-4)GlcNAc(b1-3)Gal(b1-4)GlcNAc(b1-3)Gal(b1-4)GlcNAc(b1-2)Man(a1-6)]GalNAc. The method in brief:
as §1

Assay [7] addresses Neu5Ac(a2-3)Gal(b1-4)[Fuc(a1-3)]GlcNAc(b1-3)GalNAc. Put shortly:
as §1

Assay [8] concerns the target Neu5Ac(a2-3)Gal6S(b1-4)[Fuc(a1-3)]GlcNAc. The method in brief: as §1
For assay [9], the target named is Neu5Ac(a2-6)Gal(b1-3)GlcNAc(b1-3)[Gal(b1-4)GlcNAc(b1-6)]Gal(b1-4)Glc. Put shortly: as §1
The target in assay [10] is Neu5Ac(a2-6)Gal(b1-4)GlcNAc(b1-2)Man(a1-6)[GlcNAc(b1-2)Man(a1-3)]Man(b1-4)GlcNAc(b1-4)GlcNAc. Put shortly:
as §1

Assay [11] has as its target Neu5Ac(a2-6)Gal(b1-4)GlcNAc(b1-3)Gal(b1-4)[Fuc(a1-3)]GlcNAc(b1-3)Gal(b1-4)[Fuc(a1-3)]GlcNAc. The method in brief:
as §1

Another assay concerns the target Neu5Ac(a2-8)Neu5Ac. The method in brief: as §1
In assay [12] the target is Neu5Gc(a2-3)Gal(b1-3)[Fuc(a1-4)]GlcNAc. The method in brief:
as §1

The target in assay [13] is Neu5Gc(a2-3)Gal(b1-4)GlcNAc(b1-3)Gal(b1-4)GlcNAc(b1-2)Man(a1-3)[Neu5Gc(a2-3)Gal(b1-4)GlcNAc(b1-3)Gal(b1-4)GlcNAc(b1-2)Man(a1-6)]Man(b1-4)GlcNAc(b1-4)GlcNAc. Put shortly:
as §1

The entries come from a sample that favours the strongest signals as a whole.

B1: GS7807H-bfa-490-18-490 (Bacteroides fragilis) (protein)
chain: GNLEEMNIDPDNATQTHPKLLLTQICMNAFKRGTDGMYATKKVIQADGESADQYYKWTRGSFGYYDNLRNVQKMGEEAERVNAPVYTALTKFFRAYYFYELTLRFGDIPYSQALKGEKEEIYTPEYDAQEDVFAGILQELREADEILANDASVIDGDIIYNGNSTQWRKLINSFRLKVLMTLSNHTTVGNINIASEFKNIATNSPLMNSLADNGQLVYLDQQGNRYPQFNAQWSGYYMDDTFIQRMRERRDPRLFIFSAQTNKGKTEGKPIDDFSSYEGGDPAAPYSDAIIKVSEGTISPINDRFRTDPIVEPTMLMGYAELQQILAEAVVRGWISGNAQTYYEKGIRASFSFYETHAKDYAGYLNENAVAQYLKEPLVDFTQASGTEEQIERIIMQKYLVTFYQGNWDSFYEQLRTGYPDFRRPAGTEIPKRWMYPQGEYDNNGTNVETAITRQFGAGNDKINQATWWQKKS
Turning to B1, the “glycan array binding signal (z-score)” value with GalNAc(b1-4)GlcNAc was 0.462; in the assay with GalNAc3S(b1-4)GlcNAc it was -0.743; in assay [1], -0.677; in assay [2], 4.28; with GlcNAc(b1-3)GalNAc, -0.454; with Man(a1-2)Man(a1-3)Man, 0.369. The “glycan array binding signal (z-score)” value with Neu5Ac(a2-3)Gal was -0.022; in [3] it was -0.368; in [4], -0.526; in assay [5], -0.176; in [6], 9.02; in assay [7] it was 5.66. The “glycan array binding signal (z-score)” value in assay [8] is -0.29; in assay [9], 0.078; in assay [10] it was -0.141; in assay [11], -0.32; with Neu5Ac(a2-8)Neu5Ac, -0.459; in assay [12] it was -0.469. The “glycan array binding signal (z-score)” value in assay [13] was -0.11.
